Assay results: PubChem BioAssay (EPA / NIEHS)
Results filed as inconclusive are left out. The source made the active and inactive calls. How the source made its calls, unless noted: active means hit-call score of the fitted dose curve at least 0.9, where 1 is the maximum; inactive means score below 0.9.

Key:
[1] = ATG_NFI_CIS: Attagene CIS-FACTORIAL HepG2 Assay for human Nuclear Factor I (NFI) (AID 2282989); settings: HepG2 cis-regulatory reporter, NFI response element transcription; actives raise or lower the signal
Outline: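 Transient MRTU transfection of HepG2 → 24 h chemical dosing → total RNA, oligo(dT) RT → PCR, 6-FAM primer extension, HpaI cut → capillary electrophoresis. Endpoint fitted bidirectionally relative to DMSO.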

[2] = target: Myc proto-oncogene protein (Homo sapiens) (UniProt P01106); test: ATG_Myc_CIS: Attagene CIS-FACTORIAL HepG2 Assay for human Myelocytomatosis (Myc) Proto-Oncogene Transcription Factor (AID 2282990); settings: HepG2, Attagene cis-reporter transcription factor activity; actives raise or lower the signal
Outline: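 Transiently transfected HepG2 cells bearing cis-promoter reporter units for endogenous transcription factors; 24 h exposure. Reporter mRNA measured by RT-PCR, 6-FAM primer extension, HpaI cut and capillary electrophoresis; bidirectional fit relative to DMSO.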

[3] = ATG_NRF2_ARE_CIS: Attagene CIS-FACTORIAL HepG2 Assay for human Nuclear Factor Erythroid 2 Related Factor 2 (NFR2) response to Antioxidant Response Elements (ARE) (AID 2282992); settings: HepG2 Attagene ARE/NRF2 reporter, transcription factor activity; actives raise or lower the signal;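 on AC50: reporter mRNA level measured by RT-PCR and capillary electrophoresis fluorescence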
Outline: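 Transient MRTU transfection of HepG2; 24 h compound exposure; TriZol RNA, RT with oligo(dT), PCR, 6-FAM primer extension, HpaI cut, CE. Bidirectional fit vs DMSO.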

[4] = ATG_Oct_MLP_CIS: Attagene CIS-FACTORIAL HepG2 Assay for human Octamer-Binding Transcription Factor (Oct) (AID 2282993); settings: HepG2 Attagene cis-factorial Oct reporter, mRNA; actives raise or lower the signal
Outline: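 Transient MRTU transfection of HepG2 → 24 h compound treatment → RNA isolation, reverse transcription, PCR → 6-FAM primer extension, HpaI digest → capillary electrophoresis. Activity fitted both directions against DMSO.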

[5] = target: Cellular tumor antigen p53 (Homo sapiens) (UniProt P04637); test: ATG_p53_CIS: Attagene CIS-FACTORIAL HepG2 Assay for human p53 Transcription Factor (AID 2282994); settings: HepG2 p53 cis-element reporter, Attagene mRNA; actives raise or lower the signal
Outline: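 HepG2, transient MRTU transfection (cis promoter elements, endogenous TFs); 24 h dosing; RNA isolation, RT-PCR, 6-FAM primer extension, HpaI digest, CE fluorescence; bidirectional fit vs DMSO.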

[6] = target: human Peroxisome Proliferator-activated Receptor alpha (PPARa), PPARA (gene 5465) (UniProt Q07869); test: ATG_PPARa_TRANS: Attagene TRANS-FACTORIAL HepG2 Assay for human Peroxisome Proliferator-activated Receptor alpha (PPARa) (AID 2283001; active means hit-call score of the fitted dose curve at least 0.9, where 1 is the maximum)
Outline: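 Measures transcriptional activity of an exogenous chimeric PPARa-Gal4 protein in transiently transfected HepG2 cells after 24 h dosing. Reporter mRNA quantified via RT-PCR and capillary electrophoresis; DMSO served as negative control.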

[7] = target: human Peroxisome Proliferator-activated Receptor delta (PPARd), PPARD (gene 5467) (UniProt Q03181); test: ATG_PPARd_TRANS: Attagene TRANS-FACTORIAL HepG2 Assay for human Peroxisome Proliferator-activated Receptor delta (PPARd) (AID 2283002; active means hit-call score of the fitted dose curve at least 0.9, where 1 is the maximum)
Outline: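 HepG2 cells transiently transfected with GAL4-UAS multiplexed reporter units driven by exogenous chimeric NR-GAL4 proteins; 24 h compound exposure. Reporter mRNA measured by RT-PCR, 6-FAM primer extension, HpaI digestion and capillary electrophoresis; gain of signal fitted relative to DMSO.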

[8] = target: Retinoic acid receptor alpha (Homo sapiens) (UniProt P10276); test: ATG_RARa_TRANS: Attagene TRANS-FACTORIAL HepG2 Assay for human Retinoic Acid Receptor alpha (RARa) (AID 2283005; active means hit-call score of the fitted dose curve at least 0.9, where 1 is the maximum)
Outline: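 HepG2 transiently transfected with multiplex GAL4-UAS reporter units including a human RARa–GAL4 chimera; 24 h compound exposure. Reporter mRNA quantified by RT-PCR, 6-FAM labeling and capillary electrophoresis; gain of signal versus DMSO.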

[9] = target: Peroxisome proliferator-activated receptor gamma (Homo sapiens) (UniProt P37231); test: ATG_PPARg_TRANS: Attagene TRANS-FACTORIAL HepG2 Assay for human Peroxisome Proliferator-activated Receptor-gamma (PPARg) (AID 2283007; active means hit-call score of the fitted dose curve at least 0.9, where 1 is the maximum)
Outline: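 Chimeric NR-Gal4 transactivation is measured in transiently transfected HepG2 cells by reporter mRNA induction at 24 h. Detection uses RT-PCR with fluorescent labelling and capillary electrophoresis; DMSO defines baseline.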

[10] = target: Nuclear receptor subfamily 1 group I member 2 (Homo sapiens) (UniProt O75469); test: ATG_PXR_TRANS: Attagene TRANS-FACTORIAL HepG2 Assay for human Pregnane X Receptor (PXR) (AID 2283008; active means hit-call score of the fitted dose curve at least 0.9, where 1 is the maximum)
Outline: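 Read-out is fluorescence of labelled reporter cDNA fragments separated by capillary electrophoresis after RT-PCR and HpaI digestion. Source: HepG2 cells carrying PXR-GAL4/UAS reporter constructs, treated 24 h; activity fitted upward relative to DMSO.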

[11] = target: human Retinoic Acid Receptor gamma (RARg), RARG (gene 5916) (UniProt P13631); test: ATG_RARg_TRANS: Attagene TRANS-FACTORIAL HepG2 Assay for human Retinoic Acid Receptor gamma (RARg) (AID 2283009; active means hit-call score of the fitted dose curve at least 0.9, where 1 is the maximum)
Outline: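 HepG2 cells transiently transfected with multiplexed reporter units expressing chimeric RARg-GAL4 and GAL4-UAS-driven reporters; 24 h compound exposure. Reporter mRNA quantified by RT-PCR with fluorescent labelling and capillary electrophoresis; gain-of-signal fitted relative to DMSO baseline.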

[12] = target: human RAR-related Orphan Receptor beta (RORb), RORB (gene 6096) (UniProt Q92753); test: ATG_RORb_TRANS: Attagene TRANS-FACTORIAL HepG2 Assay for human RAR-related Orphan Receptor beta (RORb) (AID 2283010; active means hit-call score of the fitted dose curve at least 0.9, where 1 is the maximum)
Outline: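 HepG2 cells were transiently transfected with multiplexed GAL4-UAS reporter units expressing chimeric nuclear receptor–GAL4 proteins, then dosed for 24 h. Reporter mRNA was quantified by RT-PCR with fluorescent labelling and capillary electrophoresis; gain of signal was fitted relative to DMSO.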

[13] = BSK_3C_TissueFactor: BioMAP Diversity Plus: 3C Assay for Tissue Factor Biomarker Activity (AID 2282997); settings: BioMAP 3C HUVEC, tissue factor biomarker readout; actives raise or lower the signal
Outline: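 Dosing of human umbilical vein endothelial cells preceded a 24 h incubation. Tissue Factor was then read by ELISA, with increases and decreases both scored relative to DMSO controls.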

[14] = BSK_3C_uPAR: BioMAP Diversity Plus: 3C Assay for Urokinase-type plasminogen activator receptor (uPAR) Biomarker Activity (AID 2282998); settings: BioMAP 3C HUVEC, uPAR biomarker ELISA; actives raise or lower the signal
Outline: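 ELISA readout of uPAR on human vascular endothelium (umbilical vein primary cells), taken 24 h after chemical dosing. Increases and decreases are both fitted relative to DMSO vehicle.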

[15] = BSK_3C_VCAM1: BioMAP Diversity Plus: 3C Assay for Vascular cell adhesion molecule 1 (VCAM1) Biomarker Activity (AID 2282999); settings: BioMAP 3C HUVEC, VCAM1 ELISA, cytokine-stimulated; actives raise or lower the signal
Outline: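 Human umbilical vein endothelial cells (3C system), biomarker read by ELISA 24 h after dosing; bidirectional fit against DMSO baseline. Cytotoxicity tracked by SRB total-protein staining in parallel cultures at biomarker time.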

[16] = BSK_4H_Eotaxin3: BioMAP Diversity Plus: 4H Assay for Eotaxin 3 Biomarker Activity (AID 2283000); settings: primary human endothelial cells (HUVEC); actives raise or lower the signal;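 further: CCL26 protein level quantified by ELISA in parallel with SRB cytotoxicity check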
Outline: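 Human umbilical vein endothelial cells (BSK_4H system) dosed with test chemical; Eotaxin-3 (CCL26) measured by ELISA 24 h after dosing. Bidirectional curve fitting relative to DMSO negative control as baseline.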

[17] = read-out: Intercellular Adhesion Molecule 1 (ICAM1), ICAM1 (gene 3383); test: BSK_3C_ICAM1: BioMAP Diversity Plus: 3C Assay for Intercellular Adhesion Molecule 1 (ICAM1) Biomarker Activity (AID 2283003); settings: primary human endothelial cells (HUVEC); actives raise or lower the signal
Outline: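 Primary human umbilical vein endothelial cells in the BioMAP 3C system were exposed to chemicals for 24 h, then ICAM-1 was quantified by ELISA. Activity was fitted bidirectionally against the DMSO negative control baseline.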

[18] = BSK_3C_Proliferation: Cell Proliferation Assessment in the BioMAP Diversity Plus: 3C Assay (AID 2283006); settings: primary human endothelial cells (HUVEC)
Outline: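 Human umbilical vein endothelial cells were grown sub-confluent and exposed to chemical for 48 h, then fixed with 10% TCA and stained with 0.1% sulforhodamine B; absorbance at 560 nm gave relative cell number, fitted bidirectionally against DMSO baseline.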

[19] = target: human Retinoic Acid Receptor beta (RARb), RARB (gene 5915) (UniProt P10826); test: ATG_RARb_TRANS: Attagene TRANS-FACTORIAL HepG2 Assay for human Retinoic Acid Receptor beta (AID 2283004; active means hit-call score of the fitted dose curve at least 0.9, where 1 is the maximum)
Outline: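 Induction of reporter mRNA from a chimeric RARb-Gal4 construct was measured by RT-PCR, FAM labelling, HpaI digestion and capillary electrophoresis. Measurements followed 24 h compound treatment of transiently transfected human HepG2 liver cells, with DMSO as baseline.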

[20] = ATG_NF_kB_CIS: Attagene CIS-FACTORIAL HepG2 Assay for human Nuclear Factor Kappa B (NF-kB) (AID 2282991); settings: HepG2 Attagene cis-factorial NF-kB reporter mRNA; actives raise or lower the signal
Outline: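 DMSO served as negative control and baseline for bidirectional curve fitting. Transiently transfected HepG2 cells were dosed for 24 h, then reporter transcripts were measured by RT-PCR with capillary electrophoresis detection.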

Measured: AC50

Chain of Peroxisome proliferator-activated receptor gamma (Homo sapiens) (P37231 whole entry, looked up, the tested form may be a part): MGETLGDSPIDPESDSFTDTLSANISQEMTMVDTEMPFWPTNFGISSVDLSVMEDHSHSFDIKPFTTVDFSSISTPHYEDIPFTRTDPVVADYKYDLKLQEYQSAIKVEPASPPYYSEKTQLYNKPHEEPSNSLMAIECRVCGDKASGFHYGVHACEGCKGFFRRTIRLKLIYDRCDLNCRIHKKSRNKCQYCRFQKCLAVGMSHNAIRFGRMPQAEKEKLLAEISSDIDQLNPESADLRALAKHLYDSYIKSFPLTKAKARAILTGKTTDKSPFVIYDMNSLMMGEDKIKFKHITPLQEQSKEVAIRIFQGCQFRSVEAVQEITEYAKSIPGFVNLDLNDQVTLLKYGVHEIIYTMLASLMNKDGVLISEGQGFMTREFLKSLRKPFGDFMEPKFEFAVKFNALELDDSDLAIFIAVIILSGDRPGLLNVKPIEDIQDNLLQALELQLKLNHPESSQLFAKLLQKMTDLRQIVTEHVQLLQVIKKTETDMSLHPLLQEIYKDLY
Chain of Myc proto-oncogene protein (Homo sapiens) (P01106 whole entry, looked up): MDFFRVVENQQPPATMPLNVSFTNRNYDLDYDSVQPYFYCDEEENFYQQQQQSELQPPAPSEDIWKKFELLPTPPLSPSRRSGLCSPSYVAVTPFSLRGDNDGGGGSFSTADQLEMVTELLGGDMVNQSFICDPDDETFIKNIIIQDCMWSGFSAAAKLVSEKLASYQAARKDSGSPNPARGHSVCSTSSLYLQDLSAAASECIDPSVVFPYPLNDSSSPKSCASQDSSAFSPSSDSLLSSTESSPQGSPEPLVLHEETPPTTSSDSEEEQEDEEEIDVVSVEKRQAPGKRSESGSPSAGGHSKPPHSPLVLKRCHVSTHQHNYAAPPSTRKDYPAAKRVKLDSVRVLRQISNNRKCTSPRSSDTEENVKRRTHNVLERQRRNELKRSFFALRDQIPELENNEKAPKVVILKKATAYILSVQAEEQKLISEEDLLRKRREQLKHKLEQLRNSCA
Chain of human Retinoic Acid Receptor beta (RARb), RARB (gene 5915) (P10826 whole entry, looked up, the tested form may be a part): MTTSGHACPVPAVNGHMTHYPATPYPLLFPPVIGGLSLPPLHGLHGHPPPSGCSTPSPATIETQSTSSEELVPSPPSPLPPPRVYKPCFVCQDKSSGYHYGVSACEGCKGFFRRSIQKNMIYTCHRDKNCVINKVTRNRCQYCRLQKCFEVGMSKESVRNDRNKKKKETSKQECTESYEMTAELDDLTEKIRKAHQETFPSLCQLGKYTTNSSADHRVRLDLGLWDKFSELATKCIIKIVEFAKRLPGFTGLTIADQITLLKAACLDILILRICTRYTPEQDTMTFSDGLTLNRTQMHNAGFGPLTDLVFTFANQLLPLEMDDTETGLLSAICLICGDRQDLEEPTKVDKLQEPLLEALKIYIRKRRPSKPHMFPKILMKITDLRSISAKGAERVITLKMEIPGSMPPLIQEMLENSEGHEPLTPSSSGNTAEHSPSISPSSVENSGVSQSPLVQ
Chain of human RAR-related Orphan Receptor beta (RORb), RORB (gene 6096) (Q92753 whole entry, looked up, the tested form may be a part): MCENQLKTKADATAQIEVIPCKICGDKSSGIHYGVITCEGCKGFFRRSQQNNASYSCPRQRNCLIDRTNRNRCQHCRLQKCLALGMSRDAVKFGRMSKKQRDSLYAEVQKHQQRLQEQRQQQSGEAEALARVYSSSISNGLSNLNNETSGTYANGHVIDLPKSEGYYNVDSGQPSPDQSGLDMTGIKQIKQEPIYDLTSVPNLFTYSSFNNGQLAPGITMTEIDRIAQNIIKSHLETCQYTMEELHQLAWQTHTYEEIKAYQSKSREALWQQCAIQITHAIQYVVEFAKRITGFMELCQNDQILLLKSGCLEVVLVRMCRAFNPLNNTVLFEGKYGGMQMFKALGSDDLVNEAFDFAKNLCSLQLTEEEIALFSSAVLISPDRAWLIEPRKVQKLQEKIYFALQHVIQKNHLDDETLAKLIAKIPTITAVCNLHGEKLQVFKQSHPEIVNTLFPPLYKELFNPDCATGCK
Chain of Nuclear receptor subfamily 1 group I member 2 (Homo sapiens) (O75469 whole entry, looked up, the tested form may be a part): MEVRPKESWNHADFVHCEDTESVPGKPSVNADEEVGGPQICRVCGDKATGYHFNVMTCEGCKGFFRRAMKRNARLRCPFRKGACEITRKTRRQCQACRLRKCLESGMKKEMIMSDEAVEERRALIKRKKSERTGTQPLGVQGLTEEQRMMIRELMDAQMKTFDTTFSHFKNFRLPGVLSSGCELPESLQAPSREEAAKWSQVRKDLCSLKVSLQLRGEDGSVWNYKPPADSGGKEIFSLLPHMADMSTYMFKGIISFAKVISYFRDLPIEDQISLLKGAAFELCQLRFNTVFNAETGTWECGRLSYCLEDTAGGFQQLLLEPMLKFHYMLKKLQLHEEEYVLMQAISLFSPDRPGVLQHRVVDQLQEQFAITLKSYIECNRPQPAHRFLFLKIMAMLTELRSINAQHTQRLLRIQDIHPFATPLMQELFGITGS
Chain of Cellular tumor antigen p53 (Homo sapiens) (P04637 whole entry, looked up): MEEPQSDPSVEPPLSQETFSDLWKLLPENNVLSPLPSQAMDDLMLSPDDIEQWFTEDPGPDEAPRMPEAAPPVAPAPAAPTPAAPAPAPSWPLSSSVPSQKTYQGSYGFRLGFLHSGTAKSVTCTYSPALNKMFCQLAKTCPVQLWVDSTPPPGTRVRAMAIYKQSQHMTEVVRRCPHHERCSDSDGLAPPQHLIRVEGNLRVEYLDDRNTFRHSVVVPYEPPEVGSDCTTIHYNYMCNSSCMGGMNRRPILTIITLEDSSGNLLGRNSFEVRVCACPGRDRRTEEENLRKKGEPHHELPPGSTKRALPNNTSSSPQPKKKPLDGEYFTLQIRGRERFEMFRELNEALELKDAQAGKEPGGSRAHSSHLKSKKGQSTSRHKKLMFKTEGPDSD
Chain of human Peroxisome Proliferator-activated Receptor alpha (PPARa), PPARA (gene 5465) (Q07869 whole entry, looked up, the tested form may be a part): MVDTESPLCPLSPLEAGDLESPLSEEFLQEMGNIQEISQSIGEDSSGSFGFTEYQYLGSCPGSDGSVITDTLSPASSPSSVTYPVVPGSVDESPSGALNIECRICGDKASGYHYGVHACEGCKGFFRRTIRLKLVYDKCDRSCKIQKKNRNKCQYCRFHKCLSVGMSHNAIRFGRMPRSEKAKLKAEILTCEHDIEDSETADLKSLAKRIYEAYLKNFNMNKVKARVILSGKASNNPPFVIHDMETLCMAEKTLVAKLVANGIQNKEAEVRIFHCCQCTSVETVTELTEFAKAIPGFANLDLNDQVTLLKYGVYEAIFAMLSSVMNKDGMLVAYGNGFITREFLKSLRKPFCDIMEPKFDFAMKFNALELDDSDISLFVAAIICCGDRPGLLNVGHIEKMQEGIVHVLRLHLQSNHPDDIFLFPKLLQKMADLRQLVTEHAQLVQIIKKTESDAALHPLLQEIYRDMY
Chain of human Peroxisome Proliferator-activated Receptor delta (PPARd), PPARD (gene 5467) (Q03181 whole entry, looked up, the tested form may be a part): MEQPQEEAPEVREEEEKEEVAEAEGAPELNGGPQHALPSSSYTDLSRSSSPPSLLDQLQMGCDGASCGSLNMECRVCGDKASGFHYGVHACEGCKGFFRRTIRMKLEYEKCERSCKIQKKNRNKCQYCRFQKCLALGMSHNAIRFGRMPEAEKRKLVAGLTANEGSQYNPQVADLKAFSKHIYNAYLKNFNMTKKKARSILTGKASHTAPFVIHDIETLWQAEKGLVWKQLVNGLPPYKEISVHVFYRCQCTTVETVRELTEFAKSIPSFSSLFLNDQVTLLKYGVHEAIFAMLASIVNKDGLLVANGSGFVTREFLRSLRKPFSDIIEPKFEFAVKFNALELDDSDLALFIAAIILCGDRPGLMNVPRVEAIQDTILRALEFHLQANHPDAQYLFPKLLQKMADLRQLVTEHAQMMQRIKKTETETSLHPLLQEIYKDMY
Chain of human Retinoic Acid Receptor gamma (RARg), RARG (gene 5916) (P13631 whole entry, looked up, the tested form may be a part): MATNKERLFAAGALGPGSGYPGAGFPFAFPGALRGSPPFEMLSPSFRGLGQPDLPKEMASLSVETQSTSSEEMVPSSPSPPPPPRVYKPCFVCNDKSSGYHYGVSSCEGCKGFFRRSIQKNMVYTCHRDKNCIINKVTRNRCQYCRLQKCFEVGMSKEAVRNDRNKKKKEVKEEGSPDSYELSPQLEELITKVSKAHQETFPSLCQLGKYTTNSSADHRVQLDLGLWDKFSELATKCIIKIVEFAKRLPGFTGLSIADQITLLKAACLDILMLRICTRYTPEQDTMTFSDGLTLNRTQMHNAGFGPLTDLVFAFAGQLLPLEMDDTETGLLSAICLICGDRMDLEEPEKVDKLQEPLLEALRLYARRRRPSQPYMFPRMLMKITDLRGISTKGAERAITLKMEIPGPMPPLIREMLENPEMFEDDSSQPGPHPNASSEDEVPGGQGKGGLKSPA
Chain of Retinoic acid receptor alpha (Homo sapiens) (P10276 whole entry, looked up, the tested form may be a part): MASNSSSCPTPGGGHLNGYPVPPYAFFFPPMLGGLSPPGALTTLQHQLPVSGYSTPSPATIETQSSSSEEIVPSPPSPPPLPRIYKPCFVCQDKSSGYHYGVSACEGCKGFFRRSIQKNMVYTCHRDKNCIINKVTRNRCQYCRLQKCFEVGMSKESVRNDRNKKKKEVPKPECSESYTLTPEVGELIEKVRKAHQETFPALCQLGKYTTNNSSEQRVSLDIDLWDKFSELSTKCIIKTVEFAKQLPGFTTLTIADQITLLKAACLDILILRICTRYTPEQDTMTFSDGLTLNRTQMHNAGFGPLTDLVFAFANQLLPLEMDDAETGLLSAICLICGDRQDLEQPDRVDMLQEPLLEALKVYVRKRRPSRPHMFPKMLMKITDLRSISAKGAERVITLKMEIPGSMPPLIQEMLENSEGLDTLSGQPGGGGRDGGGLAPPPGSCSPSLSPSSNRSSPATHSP

O=C(Nc1ccccc1)c1ccccc1O
inactive: [1] | [2] | [3] | [5] | [6] | [7] | [8] | [10] | [11]
active: [4] 48.3 µM | [9] 55.9 µM

CC1=NN(c2cc(S(=O)(=O)O)ccc2Cl)C(=O)C1N=Nc1ccccc1 (stereo unspecified)
inactive: [1] | [2] | [3] | [4] | [5] | [6] | [9] | [10] | [11] | [12]

CC1OC1C1CCC2(C)OC2C1 (stereo unspecified)
active: [3] 100 µM | [10] 23.4 µM
not listed: [6] | [7] | [9] | [11] | [19] | [20]
inactive: all other assays above

CCN(CC#N)c1cccc(C)c1
inactive: [1] | [2] | [3] | [4] | [5] | [7] | [19] | [9] | [10]

CC(=O)C=CC1C(C)=CCC(C)C1(C)C (stereo unspecified)
inactive: [1] | [2] | [20] | [4] | [5] | [7] | [9]
active: [10] 1.42 µM

O=C1OC(=O)c2cc(Oc3ccc4c(c3)C(=O)OC4=O)ccc21
inactive: [1] | [2] | [20] | [4] | [5] | [6] | [19]

C=CC(=O)OCCC(=O)O
inactive: [1] | [2] | [20] | [4] | [5] | [6] | [9] | [10]

CC(=O)Oc1ccc(C)cc1
inactive: [1] | [2] | [20] | [4] | [5] | [19] | [9] | [11]

CC=C1CC2C=CC1C2 (stereo unspecified)
inactive: [1] | [2] | [4] | [5] | [7]
active: [20] 100 µM | [9] 25.9 µM | [10] 7.51 µM

O=C(O)Cc1c(Cl)ccc(Cl)c1Cl
active: [9] 52.1 µM
inactive: [1] | [2] | [3] | [4] | [5] | [7] | [19] | [10] | [11]

Nc1ccc(Cl)cc1Cl
inactive: [1] | [2] | [20] | [4] | [5] | [6] | [10]

O=C(O)c1cc2ccccc2nc1C(=O)O
inactive: [1] | [2] | [20] | [5] | [6] | [9] | [10]

Cc1ccc(C(C)(C)C)cc1
inactive: [1] | [2] | [3] | [4] | [5] | [6] | [19] | [10] | [12]
